Measured values taken from PubChem BioAssay (Tox21).
Where “and” joins values, the source holds several entries; their conditions need not be identical. Identical values can stand only once. Records with an inconclusive call do not appear. A call without a number means that no potency is given here. Some compounds were tested as several samples or in several runs, with calls that do not always agree. Calls of active or inactive are those of the source. The call rests on the fitted dose curve; in most records, active means well fitted curve in the direction sought with a large enough effect in the repeat runs; inconclusive means weak or mixed curves; inactive means no such curve, though single readings can be large; an effect the other way counts as inactive or inconclusive.

How the values were obtained:
[1] = qHTS RealTime-Glo MT Cell Viability Assay in HepG2 cells - 40 hour (AID 1224870); further: nearly all actives have a fitted effect of over 50% in size; further: potency means the concentration at half of the fitted maximal effect
Procedure, shortened: (§1)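 Real-time viability: cells seeded at 600 per well together with NanoLuc and cell-permeant prosubstrate, compounds added after 5 h incubation. Luminescence tracked at 0, 8, 16, 24, 32 and 40 h of exposure.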

[2] = A CellTox Green Cytotoxicity Assay to monitor cytotoxicity in HEK293 cells - 40 hour (AID 1224871); further: nearly all actives have a fitted effect of over 45% in size; further: potency means the concentration at half of the fitted maximal effect
Procedure, shortened: (§2)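 Tox21 screen in HEK293: membrane-impermeant cyanine dye fluoresces on binding dead-cell DNA; compound pinned 5 h post-seeding, plates held at 37 C, signal read repeatedly through 40 h.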

[3] = qHTS RealTime-Glo MT Cell Viability Assay in HepG2 cells - 8 hour (AID 1224873); further: nearly all actives have a fitted effect of over 55% in size; further: potency means the concentration at half of the fitted maximal effect
Procedure, shortened: as §1

[4] = A CellTox Green Cytotoxicity Assay to monitor cytotoxicity in HepG2 cells - 16 hour (AID 1224876); further: nearly all actives have a fitted effect of over 45% in size
Procedure, shortened: (§3)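 Measurements at 0, 8, 16, 24, 32 and 40 h of treatment captured CellTox Green fluorescence in HepG2 cells that had been co-plated with reagent and preincubated 5 h at 37 C/5% CO2.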

[5] = qHTS RealTime-Glo MT Cell Viability Assay in HepG2 cells - 32 hour (AID 1224877); further: nearly all actives have a fitted effect of over 55% in size; further: potency means the concentration at half of the fitted maximal effect
Procedure, shortened: (§4)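 Real-time, nonlytic viability: 600 HepG2 cells/well mixed with NanoLuc enzyme plus prosubstrate; 5 h settle, compound (DMSO) added by pintool; luminescence monitored over 40 h at 37 C.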

[6] = A CellTox Green Cytotoxicity Assay to monitor cytotoxicity in HepG2 cells - 24 hour (AID 1224878); further: nearly all actives have a fitted effect of over 45% in size; further: potency means the concentration at half of the fitted maximal effect
Procedure, shortened: as §3

[7] = A CellTox Green Cytotoxicity Assay to monitor cytotoxicity in HepG2 cells - 40 hour (AID 1224879); further: nearly all actives have a fitted effect of over 40% in size; further: potency means the concentration at half of the fitted maximal effect
Procedure, shortened: as §3

[8] = qHTS RealTime-Glo MT Cell Viability Assay in HEK293 cells - 0 hour (AID 1224880); further: nearly all actives have a fitted effect of over 45% in size; further: potency means the concentration at half of the fitted maximal effect
Procedure, shortened: (§5)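 HEK293 + NanoLuc + prosubstrate, 600 cells/well; 5 h, 37 C/5% CO2; compound 23 nL in DMSO by pintool; 37 C; luminescence read at 0, 8, 16, 24, 32 and 40 h time points.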

[9] = A CellTox Green Cytotoxicity Assay to monitor cytotoxicity in HEK293 cells - 32 hour (AID 1224881); further: nearly all actives have a fitted effect of over 40% in size; further: potency means the concentration at half of the fitted maximal effect
Procedure, shortened: as §2

[10] = A CellTox Green Cytotoxicity Assay to monitor cytotoxicity in HepG2 cells - 0 hour (AID 1224882); further: nearly all actives have a fitted effect of over 35% in size
Procedure, shortened: as §3

[11] = A CellTox Green Cytotoxicity Assay to monitor cytotoxicity in HepG2 cells - 32 hour (AID 1224883); further: nearly all actives have a fitted effect of over 50% in size
Procedure, shortened: as §3

[12] = A CellTox Green Cytotoxicity Assay to monitor cytotoxicity in HEK293 cells - 8 hour (AID 1224884); further: nearly all actives have a fitted effect of over 35% in size
Procedure, shortened: as §2

[13] = qHTS RealTime-Glo MT Cell Viability Assay in HepG2 cells - 16 hour (AID 1224885); further: nearly all actives have a fitted effect of over 50% in size; further: potency means the concentration at half of the fitted maximal effect
Procedure, shortened: as §4

[14] = qHTS RealTime-Glo MT Cell Viability Assay in HEK293 cells - 8 hour (AID 1224887); further: nearly all actives have a fitted effect of over 50% in size; further: potency means the concentration at half of the fitted maximal effect
Procedure, shortened: as §5

[15] = A CellTox Green Cytotoxicity Assay to monitor cytotoxicity in HEK293 cells - 16 hour (AID 1224888); further: nearly all actives have a fitted effect of over 35% in size
Procedure, shortened: as §2

[16] = qHTS RealTime-Glo MT Cell Viability Assay in HepG2 cells - 0 hour (AID 1224889); further: nearly all actives have a fitted effect of over 50% in size; further: potency means the concentration at half of the fitted maximal effect
Procedure, shortened: as §4

[17] = qHTS RealTime-Glo MT Cell Viability Assay in HEK293 cells - 16 hour (AID 1224872); further: nearly all actives have a fitted effect of over 50% in size; further: potency means the concentration at half of the fitted maximal effect
Procedure, shortened: (§6)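 Cells + reagent dispensed (600 cells/well, HEK293) → 5 h at 37 C/5% CO2 → 23 nL compound in DMSO pinned → 40 h at 37 C → luminescence read at 0, 8, 16, 24, 32, 40 h.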

[18] = A CellTox Green Cytotoxicity Assay to monitor cytotoxicity in HEK293 cells - 24 hour (AID 1224875)
Procedure, shortened: as §2

[19] = qHTS RealTime-Glo MT Cell Viability Assay in HEK293 cells - 24 hour (AID 1224886); further: nearly all actives have a fitted effect of over 50% in size; further: potency means the concentration at half of the fitted maximal effect
Procedure, shortened: as §6

[20] = qHTS RealTime-Glo MT Cell Viability Assay in HEK293 cells - 40 hour (AID 1224874); settings: RealTime-Glo luminescence; max response: stronger effect = lower value; further: nearly all actives have a fitted effect of over 50% in size
Procedure, shortened: as §5

SMILES	Potency [1]	Potency [2]	Potency [3]	Potency [4]	Potency [5]	Potency [6]	Potency [7]	Potency [8]	Potency [9]	Potency [10]	Potency [11]	Potency [12]	Potency [13]	Potency [14]	Potency [15]	Potency [16]	Potency [17]	Potency [18]	Potency [19]	max response [20]
CC(=O)Oc1ccccc1C(=O)Nc1ncc([N+](=O)[O-])s1	inactive	inactive	inactive	inactive	inactive	inactive	11.2 µM (active)	inactive	inactive	inactive	inactive	inactive	inactive	inactive	inactive	inactive				
Cc1c(OCC(F)(F)F)ccnc1CS(=O)c1nc2ccccc2[nH]1 (centres undefined)	inactive	inactive	inactive	inactive	inactive	inactive	inactive	inactive	inactive	inactive		inactive	inactive	21.9 µM (active) and 23.9 µM (active)	inactive	inactive	19.5 µM (active) and 23.9 µM (active)	inactive	19.5 µM (active) and 19 µM (active)	
O=C(c1ccc(OCCN2CCCCC2)cc1)c1c(-c2ccc(O)cc2)sc2cc(O)ccc12	54.9 µM (active) and inactive	55 µM (active) and 54.9 µM (active)	inactive	inactive	55 µM (active) and 54.9 µM (active) and inactive	55 µM (active) and 54.9 µM (active)	49 µM (active) and 26.8 µM (active)	inactive	54.9 µM (active) and inactive	inactive		inactive	inactive	21.9 µM (active)			19.5 µM (active) and 21.9 µM (active)		19.5 µM (active)	
OC(CCl)CCl	inactive	inactive	inactive	inactive	inactive	inactive	inactive	inactive	inactive	inactive		inactive	inactive	inactive	inactive	inactive	inactive		inactive	
Nc1ccc(S(=O)(=O)Nc2cnc3ccccc3n2)cc1	inactive	inactive	inactive		inactive	inactive	inactive	inactive	inactive	inactive	inactive	inactive	inactive	inactive	inactive	inactive	inactive	inactive	inactive	
OCCO	inactive	inactive	inactive	inactive	inactive	inactive	inactive	inactive	inactive	inactive		inactive	inactive	inactive	inactive	inactive	inactive		inactive	
O=C(O)c1ccccc1Nc1cccc(C(F)(F)F)c1	inactive	inactive	inactive	inactive	inactive	inactive	inactive	inactive	inactive	inactive		inactive	inactive	inactive	inactive	inactive	inactive	inactive	inactive	
COC(=O)C1=C(C)NC(C)=C(C(=O)OCCN(C)Cc2ccccc2)C1c1cccc([N+](=O)[O-])c1 (centres undefined)	43.4 µM (active)	inactive	24.4 µM (active) and 19 µM (active)	inactive	43.4 µM (active)	48.7 µM (active) and inactive	48.7 µM (active) and inactive	5.46 µM (active) and 6.01 µM (active)	inactive	inactive		inactive	24.4 µM (active) and 10.7 µM (active)	24.4 µM (active) and 19 µM (active)	inactive	6.13 µM (active) and 3.38 µM (active)	21.7 µM (active) and 16.9 µM (active)		21.7 µM (active) and 19 µM (active)	
CC(=O)C1(C)CC2=C(CCCC2(C)C)CC1C (centres undefined)	inactive	41.6 µM (active)	inactive	inactive	inactive	inactive	inactive	inactive		inactive	inactive	inactive	inactive	inactive	inactive	inactive	inactive		inactive	
Brc1cc(Oc2cc(Br)c(Br)c(Br)c2Br)c(Br)c(Br)c1Br	inactive	inactive	inactive	inactive	inactive	inactive	inactive	inactive	inactive	inactive		inactive	inactive	inactive	inactive	inactive	inactive		inactive	
Cc1cccc(C(=O)O)c1	inactive	inactive	inactive		inactive	inactive	inactive	inactive	inactive	inactive		inactive	inactive	inactive	inactive	inactive	inactive		inactive	0.572% (inactive) and -3.52% (inactive)
CC(C)OC(=O)C(C)(C)Oc1ccc(C(=O)c2ccc(Cl)cc2)cc1	inactive	inactive	inactive	inactive	inactive	inactive	inactive	inactive	inactive	inactive		inactive	inactive	24.5 µM (active) and 16.9 µM (active)	inactive	inactive	21.9 µM (active) and 16.9 µM (active)		19.5 µM (active) and 10.7 µM (active)	
